Assay results as given in ChEMBL document CHEMBL3988442, “University of Dundee, Small-Polar-MMV Screening Library” (2021).
The whole screen tested about 48,000 compounds, of which about 13,000 (27%) showed an effect of 50% or more. Some of the results follow.

What follows are compounds tested on Wolbachia pipientis (assay: Anti-Wolbachia Cell-Based Screen). Settings: 5 µM.
Format: functional
Set-up: scale not given: in the data most compounds retested in dose-response had high values

| Compound | Percent Effect [%] |
| --- | --- |
| Cc1cc(C2CCCN2C(=O)NCc2cccnc2)on1 (stereo unspecified) | -8.527 |
| O=C(Cc1ccccc1Cl)N1CCCC(n2cncn2)C1 (stereo unspecified) | -8.361 |
| O=C(Nc1cn[nH]c1)NC1CCN(c2ccccc2OC(F)F)C1 (stereo unspecified) | -20.77 |
| Cc1ccccc1OCCC(=O)N(C)Cc1c(C)noc1C | -17.09 |
| COC(=O)c1cccc(S(=O)(=O)NC(=O)COC2CCCC2)c1 | 86.25 |
| Cc1nc2c(c(C)c1CC(=O)Nc1ccc(Cl)cc1)c(=O)[nH]n2C | -4.982 |
| CCNC(=O)CN(CC)C(=O)c1cc(-c2cccc(Cl)c2)no1 | -7.468 |
| Cc1nccc(N2CCC(=O)N(CC3CC3)C(C(C)C)C2)n1 (stereo unspecified) | -7.894 |
| CN(C)C(=O)NC1COC2(CCN(Cc3ccco3)CC2)C1 (stereo unspecified) | -11.16 |
| Cc1ccc2c(c1)N(C(=O)c1cc[nH]c(=O)c1)CC(C)O2 (stereo unspecified) | 102.6 |
| Cc1nc(CN2Cc3nccn3CC(COCC3CC3)C2)cs1.O=C(O)C(F)(F)F (stereo unspecified) | -7.932 |
| O=C(Cc1ccsc1)N1C[C@H]2CCC[C@@]2(COCc2ccccn2)C1 | 101.3 |
| O=C(c1ccccc1N1CCOCC1)N1CCCC(n2cccn2)C1 (stereo unspecified) | -2.451 |
| Cc1nsc(N2CCCN(c3nc(C4CC4)ns3)CC2)n1 | 3.492 |
| COc1ccc(CN2CCC(c3cc(O)nc(C)n3)C2)c(OC)c1.O=C(O)CC(O)(CC(=O)O)C(=O)O (stereo unspecified) | 122.8 |
| CCOC(=O)Cn1cnc2nc3n(c2c1=O)CCC3 | -20.3 |
| Cc1csc(Nc2nccnc2C2CCCN2C(=O)C(C)C)n1 (stereo unspecified) | 0.9263 |
| Cc1ccc(CSc2nc(N)cc(NCCC(=O)N3CCCC3)n2)cc1 | 92.81 |
| O=C(NCc1cccnc1)N1CCc2ncnc(NC3CC3)c2CC1.O=C(O)C(F)(F)F | 96.91 |
| CS(=O)(=O)c1ccc(CNC[C@H]2COCc3nc4ccccc4n32)cc1 | -0.06058 |
| CC1N(CC2CC2)C(=O)COC12CCN(C(=O)c1cccs1)CC2 (stereo unspecified) | 8.45 |
| Cc1cccc(CN2C[C@@H]3CN(C(=O)c4ccsc4)C[C@@H]3C2=O)n1.O=C(O)C(F)(F)F | -3.63 |
| O=C(N1CCCO1)[C@@]12CCO[C@@H]1CCN(Cc1cccs1)C2.O=C(O)C(F)(F)F | 96.37 |
| O=C(NCCNc1cc(-n2cccc2)ncn1)c1cccs1 | 19.24 |

| Compound | Percent Effect [%] |
| --- | --- |
| N#Cc1ccc(N2CCCN(CC(=O)N3CCNC(=O)C3)CC2)cc1 | -15.62 |
| Cc1nc(CN2CCC(CNC(=O)Nc3ccccn3)CC2)oc1C | 15.98 |
| Cc1cccc(CN2C[C@H]3OC(=O)N(CCCN4CCOCC4)[C@H]3C2)n1 | -5.32 |
| CN(C)CCN1CCC2(CCN(C(=O)c3cccc(F)c3)CC2)C1=O.O=C(O)C(F)(F)F | 96.95 |
| COCCn1c2c(ccc1=O)CC(N)CC2 (stereo unspecified) | -4.933 |
| Nc1ccnn1C1CCN(Cc2ccccc2)C1 (stereo unspecified) | -4.351 |
| CC1(C)CC(N(Cc2ccccc2)Cc2c[nH]cn2)CC(C)(C)N1.O=C(O)CC(O)(CC(=O)O)C(=O)O | 113.6 |
| Cc1ccc(C(=O)NCCNCC2CNc3ccnn3C2)cc1F (stereo unspecified) | -3.46 |
| CC(C)N[C@@H]1CO[C@H](CNC(=O)c2cccs2)[C@H]1O | 0.5301 |
| OCCn1cc(CN2CCN(CCOc3ccccc3)CC2)cn1 | -4.681 |
| CN(CCCNC(=O)N1CCCC1c1ccsc1)c1ccccn1 (stereo unspecified) | 7.927 |
| NC(=O)c1cccc(CNC/C=C/c2ccccc2)c1 | -6.459 |
| Cc1nc(-c2nc(C(=O)N3CCOCC3)c3ccccn23)cn1C(C)C | -8.689 |
| O=C(CNC(=O)C1CCCC1)NCc1cnn(-c2ccc(F)cc2F)c1 | -3.155 |
| NC(=O)Cn1ccnc1C1CCCN(Cc2ccccc2OC(F)F)C1 (stereo unspecified) | -1.119 |
| COc1cc(N2CCC3(CC2)CNC(=O)CO3)ncn1 | 115.6 |
| CC(=O)NC[C@@H]1C=C(C)[C@H](CC(=O)NCc2cccnc2)C[C@H]1C(C)C | -8.421 |
| O=C(O)C(F)(F)F.O=C(c1ccsc1)N1C[C@@H]2CCN(c3cccnc3)C[C@@H]2C1 | -7.879 |
| O=C(Cn1cc(Cl)cn1)N1CCNC1=O | 95.03 |
| CCc1nc(C2CCCN(C(=O)c3cccc(C(N)=O)c3)C2)no1 (stereo unspecified) | 115.3 |
| CCn1c(CN(C)C)nnc1C1CCN(Cc2ccc(Cl)cc2F)CC1 | -5.252 |
| CC(C)c1noc(CCCC(=O)N2CCC(Cc3cccnc3)CC2)n1 | -13.45 |
| CN1CC(C(=O)NCc2cccnc2-n2cccn2)CC1=O (stereo unspecified) | 63.73 |
| Cc1ccc2nc(C3CCCN3Cc3nnc(C)s3)[nH]c2c1 (stereo unspecified) | -155.9 |

| Compound | Percent Effect [%] |
| --- | --- |
| O=C(Nc1ccccc1-c1ccccc1)N1C[C@@H]2CNC[C@]2(C(=O)O)C1 | -1.582 |
| COCCN1CCCC2(CCN(c3cccc(C(F)(F)F)n3)C2)C1=O (stereo unspecified) | -1.331 |
| Cc1nnc(SCc2ccccn2)s1 | 113.6 |
| CN(C)c1cc2c(nn1)CCN(C(=O)C1COc3ccccc3C1)C2 (stereo unspecified) | -4.709 |
| COc1cccc(CNC(=O)c2ccccc2-n2cnc(CN)c2)c1 | 113.9 |
| Cn1ccnc1CN1CCCN(C(=O)c2ccc(Cl)o2)CC1 | -2.733 |
| c1ccc2c(CC3CN(Cc4nccs4)CCO3)cccc2c1 (stereo unspecified) | -0.1296 |
| Cc1nc2cc(O)nn2c(C)c1CCC(=O)NCCCC(C)C | 90.92 |
| COc1ccccc1C(NC(=O)C1CCCC1)c1noc(C)n1 (stereo unspecified) | -4.234 |
| c1cc(-c2n[nH]cc2-c2ccnc(N3CCCC3)n2)ccn1 | 100.8 |
| O=C(NCC1(O)COCCN(Cc2ccc(O)cc2)C1)c1cnccn1 (stereo unspecified) | 136.8 |
| COC[C@]1(O)CCN(C(=O)c2ccc(CN(C)C)o2)CC1(C)C | -8.345 |
| CCOc1cc(CNC(=O)NC2CC=CC2)ccc1OC(F)F | -3.557 |
| CCN(Cc1ccc2c(c1)OCCO2)C(=O)NCc1nncn1CC | 99.19 |
| CCN(Cc1cnn(C)c1)S(=O)(=O)c1ccc(NC(C)=O)cc1 | -1.303 |
| O=C1CCCN1CCN1CCCCC1Cn1cccn1 (stereo unspecified) | -13.35 |
| NC(=O)C1CCCN1Cc1ccccc1NC(=O)CC(F)(F)F (stereo unspecified) | -9.794 |
| CS(=O)(=O)N1CCN2C(=O)N(C3CCCCC3)C[C@H]2C1 | -8.389 |
| Cc1cc(NC2CCN(c3ccccc3)C2)n2ncnc2n1 (stereo unspecified) | -12.56 |
| Cc1ncnc2c1CCN(C(=O)c1cccn1C)CC2 | -19.88 |
| O=C(c1ccc(=O)[nH]c1)N1CCc2c(nc(-c3cccnc3)[nH]c2=O)C1 | 3.404 |
| COc1ccsc1C(=O)Nc1cc(CN2CCOCC2)ccc1C | -3.737 |
| CCN(C(=O)COC)C(c1cccnc1)c1cc(C)cc(C)c1 (stereo unspecified) | 20.72 |
